Holding throughout (experiment): DAPPL (digital affinity profiling via proximity ligation, sequencing); 10 mM Tris-HCl pH 7.5, 50 mM NaCl, 1 mM DTT, 4% glycerol, room temperature, 30 min; GST-TFs on glutathione beads, 16-mer random dsDNA library, 0.1% formaldehyde crosslink after washing; high values mean tight binding
Holding throughout (details): protein: recombinant; tags: N-terminal GST; dsDNA, one strand shown

One assay addresses T1, GABPA (Homo sapiens, UniProt Q06546 1-454).
T1 sequence: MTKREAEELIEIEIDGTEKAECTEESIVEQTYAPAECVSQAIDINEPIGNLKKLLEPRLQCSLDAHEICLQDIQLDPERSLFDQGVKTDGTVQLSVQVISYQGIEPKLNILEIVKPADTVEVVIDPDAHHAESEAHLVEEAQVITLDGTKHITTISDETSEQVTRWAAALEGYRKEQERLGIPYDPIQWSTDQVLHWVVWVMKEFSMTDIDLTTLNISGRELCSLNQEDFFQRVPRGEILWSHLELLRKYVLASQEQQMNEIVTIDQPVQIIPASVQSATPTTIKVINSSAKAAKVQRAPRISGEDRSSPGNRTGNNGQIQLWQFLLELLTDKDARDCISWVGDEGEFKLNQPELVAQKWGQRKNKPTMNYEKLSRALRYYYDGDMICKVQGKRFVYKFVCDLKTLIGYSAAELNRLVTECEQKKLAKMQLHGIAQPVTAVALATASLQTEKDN
In a few lines: (§1)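 Binding signal is defined as a hexamer's read frequency for one factor over its frequency for the tag-only sample. To obtain reads, GST-fused human transcription factors were expressed in yeast, captured on glutathione beads, barcoded with DNA and pooled with that sample. Pools met 200 nmole of a 16-mer random double-stranded DNA library in Tris/NaCl/DTT/glycerol buffer for 30 min at room temperature before washing, 0.1% formaldehyde crosslinking, proximity ligation (BsaI/T4 ligase, 1 h, 37 °C), PCR and Illumina NextSeq500 sequencing.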

The target in another assay is T2, SPIC (Homo sapiens, UniProt Q8N5J4 1-248).
T2 sequence: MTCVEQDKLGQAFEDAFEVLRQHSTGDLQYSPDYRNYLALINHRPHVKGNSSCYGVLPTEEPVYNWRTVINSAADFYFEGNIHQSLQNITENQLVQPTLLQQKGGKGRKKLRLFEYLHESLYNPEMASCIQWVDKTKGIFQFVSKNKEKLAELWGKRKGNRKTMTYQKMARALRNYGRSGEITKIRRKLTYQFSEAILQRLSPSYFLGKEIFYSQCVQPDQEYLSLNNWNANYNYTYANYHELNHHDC
In short, it runs like this: as §1

In another assay the target is T3, ELK4 (Homo sapiens, UniProt P28324-2 1-405).
T3 sequence: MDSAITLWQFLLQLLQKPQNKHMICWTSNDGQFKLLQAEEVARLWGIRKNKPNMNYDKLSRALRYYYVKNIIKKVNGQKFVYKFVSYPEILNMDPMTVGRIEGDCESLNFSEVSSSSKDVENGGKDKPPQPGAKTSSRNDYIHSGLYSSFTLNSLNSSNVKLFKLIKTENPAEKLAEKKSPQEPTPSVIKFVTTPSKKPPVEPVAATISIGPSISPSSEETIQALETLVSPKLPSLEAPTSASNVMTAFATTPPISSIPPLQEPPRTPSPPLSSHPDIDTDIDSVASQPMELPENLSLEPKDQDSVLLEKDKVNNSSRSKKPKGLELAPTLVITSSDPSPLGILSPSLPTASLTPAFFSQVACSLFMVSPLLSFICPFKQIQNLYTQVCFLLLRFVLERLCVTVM
In a few lines:
as §1

For a further assay, the target named is T4, ELF3 (Homo sapiens, UniProt P78545 1-371).
T4 sequence: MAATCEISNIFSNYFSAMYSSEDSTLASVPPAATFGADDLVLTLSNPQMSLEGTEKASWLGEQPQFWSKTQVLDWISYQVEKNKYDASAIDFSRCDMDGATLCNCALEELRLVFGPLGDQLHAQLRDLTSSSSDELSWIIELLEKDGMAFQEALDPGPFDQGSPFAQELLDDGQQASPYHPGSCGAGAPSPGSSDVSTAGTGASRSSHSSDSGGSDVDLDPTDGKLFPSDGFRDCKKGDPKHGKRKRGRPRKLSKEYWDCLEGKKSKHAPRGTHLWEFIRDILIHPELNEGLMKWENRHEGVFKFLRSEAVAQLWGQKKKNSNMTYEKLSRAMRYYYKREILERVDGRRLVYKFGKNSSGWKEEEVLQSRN
In short, it runs like this:
as §1

In a further assay the target is T5, ETV7 (Homo sapiens, UniProt Q9Y603 1-341).
T5 sequence: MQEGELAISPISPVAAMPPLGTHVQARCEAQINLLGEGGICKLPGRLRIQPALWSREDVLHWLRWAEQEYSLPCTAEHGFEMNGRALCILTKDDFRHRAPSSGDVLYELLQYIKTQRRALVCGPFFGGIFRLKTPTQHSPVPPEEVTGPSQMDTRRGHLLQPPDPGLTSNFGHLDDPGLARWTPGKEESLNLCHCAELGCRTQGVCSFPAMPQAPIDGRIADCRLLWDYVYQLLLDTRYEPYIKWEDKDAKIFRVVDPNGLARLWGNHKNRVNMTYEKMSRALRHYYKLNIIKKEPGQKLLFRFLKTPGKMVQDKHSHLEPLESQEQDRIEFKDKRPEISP
In a few lines: as §1

The target in another assay is T6, ERG (Homo sapiens, UniProt P11308 1-479).
T6 sequence: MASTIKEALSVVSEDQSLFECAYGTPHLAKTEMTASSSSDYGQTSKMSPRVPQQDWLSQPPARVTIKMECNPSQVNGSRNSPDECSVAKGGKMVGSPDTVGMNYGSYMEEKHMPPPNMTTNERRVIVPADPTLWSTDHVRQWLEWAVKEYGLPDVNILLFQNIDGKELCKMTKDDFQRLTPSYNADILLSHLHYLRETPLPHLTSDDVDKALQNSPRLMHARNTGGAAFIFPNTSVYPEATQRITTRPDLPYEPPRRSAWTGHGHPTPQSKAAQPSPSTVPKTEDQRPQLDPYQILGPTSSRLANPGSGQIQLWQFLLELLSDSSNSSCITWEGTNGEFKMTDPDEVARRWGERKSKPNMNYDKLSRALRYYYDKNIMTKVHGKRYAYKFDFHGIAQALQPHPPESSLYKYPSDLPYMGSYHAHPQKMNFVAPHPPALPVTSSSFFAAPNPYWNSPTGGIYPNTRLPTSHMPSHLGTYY
In a few lines: as §1

For the next assay, the target named is ETV1 (Homo sapiens, UniProt P50549 1-477). In short, it runs like this: as §1
In a further assay the target is T7, ETS2 (Homo sapiens, UniProt P15036 1-469).
T7 sequence: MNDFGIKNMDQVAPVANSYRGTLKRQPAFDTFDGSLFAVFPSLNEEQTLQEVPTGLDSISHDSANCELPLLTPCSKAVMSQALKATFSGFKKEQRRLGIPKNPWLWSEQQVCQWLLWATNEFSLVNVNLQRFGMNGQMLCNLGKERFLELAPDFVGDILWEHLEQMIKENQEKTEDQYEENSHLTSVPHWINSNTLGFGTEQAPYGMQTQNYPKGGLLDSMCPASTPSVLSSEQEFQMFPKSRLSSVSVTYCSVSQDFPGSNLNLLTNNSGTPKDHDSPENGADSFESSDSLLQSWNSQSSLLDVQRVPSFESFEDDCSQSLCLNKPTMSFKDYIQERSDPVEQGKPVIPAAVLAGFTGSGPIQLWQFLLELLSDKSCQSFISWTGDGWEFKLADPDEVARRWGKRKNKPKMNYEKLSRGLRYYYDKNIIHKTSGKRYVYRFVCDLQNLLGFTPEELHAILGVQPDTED
In a few lines: as §1

A further assay concerns the target T8, ETV3L (Homo sapiens, UniProt Q6ZN32 1-361).
T8 sequence: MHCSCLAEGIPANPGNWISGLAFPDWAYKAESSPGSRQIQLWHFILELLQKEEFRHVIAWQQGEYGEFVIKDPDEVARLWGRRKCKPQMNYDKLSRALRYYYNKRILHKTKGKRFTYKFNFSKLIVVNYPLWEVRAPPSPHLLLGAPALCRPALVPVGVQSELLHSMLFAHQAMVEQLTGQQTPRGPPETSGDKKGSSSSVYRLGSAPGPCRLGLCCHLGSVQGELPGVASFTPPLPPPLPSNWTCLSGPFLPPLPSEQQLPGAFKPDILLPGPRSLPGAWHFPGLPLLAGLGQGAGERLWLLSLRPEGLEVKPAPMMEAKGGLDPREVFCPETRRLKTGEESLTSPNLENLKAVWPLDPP
In short, it runs like this: as §1

The target of the next assay is T9, ELK1 (Homo sapiens, UniProt P19419 1-428).
T9 sequence: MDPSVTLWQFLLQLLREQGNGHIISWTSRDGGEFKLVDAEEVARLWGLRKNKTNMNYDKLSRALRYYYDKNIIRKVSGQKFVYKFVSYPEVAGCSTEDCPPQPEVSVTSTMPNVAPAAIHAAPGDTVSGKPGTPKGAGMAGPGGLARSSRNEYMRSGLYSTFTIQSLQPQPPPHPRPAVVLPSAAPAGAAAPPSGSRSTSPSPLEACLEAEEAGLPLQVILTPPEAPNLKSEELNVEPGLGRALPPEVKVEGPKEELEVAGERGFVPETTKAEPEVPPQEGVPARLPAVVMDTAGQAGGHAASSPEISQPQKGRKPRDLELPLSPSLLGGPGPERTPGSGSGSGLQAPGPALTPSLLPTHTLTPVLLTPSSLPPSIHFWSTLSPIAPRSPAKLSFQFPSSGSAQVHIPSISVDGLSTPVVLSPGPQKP
In short, it runs like this:
as §1

Chain of ETV1 (P50549 whole entry): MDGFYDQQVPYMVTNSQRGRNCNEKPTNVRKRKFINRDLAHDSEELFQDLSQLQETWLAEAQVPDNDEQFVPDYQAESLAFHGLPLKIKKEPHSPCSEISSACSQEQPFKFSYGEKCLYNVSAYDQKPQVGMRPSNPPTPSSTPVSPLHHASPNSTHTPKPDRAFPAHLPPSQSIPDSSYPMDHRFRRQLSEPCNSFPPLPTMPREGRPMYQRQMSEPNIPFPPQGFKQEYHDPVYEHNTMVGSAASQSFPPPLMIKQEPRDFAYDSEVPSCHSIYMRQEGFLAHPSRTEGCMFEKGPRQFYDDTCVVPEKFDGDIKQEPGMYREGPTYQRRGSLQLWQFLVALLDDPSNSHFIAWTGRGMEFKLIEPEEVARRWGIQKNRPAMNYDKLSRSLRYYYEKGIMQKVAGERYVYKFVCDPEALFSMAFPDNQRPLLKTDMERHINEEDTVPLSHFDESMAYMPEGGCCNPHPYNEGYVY

Regarding ATAGTC, the binding signal in the assay with GABPA was 1.01 fold enrichment (6-mer frequency, TF over GST control); with SPIC, 1.1 fold enrichment (6-mer frequency, TF over GST control); with ELK4, 1.04 fold enrichment (6-mer frequency, TF over GST control); in the assay with ELF3, 1.07 fold enrichment (6-mer frequency, TF over GST control).

As for AAGGCC, the binding signal with SPIC was 1.06 fold enrichment (6-mer frequency, TF over GST control); in the assay with ETV7 it was 1.01 fold enrichment (6-mer frequency, TF over GST control).

CGTCAT: the binding signal with GABPA is 1.03 fold enrichment (6-mer frequency, TF over GST control); with ERG it was 1.02 fold enrichment (6-mer frequency, TF over GST control); with SPIC it was 1.05 fold enrichment (6-mer frequency, TF over GST control); with ELK4, 1.09 fold enrichment (6-mer frequency, TF over GST control); with ETV1, 1.09 fold enrichment (6-mer frequency, TF over GST control); with ETS2, 1.03 fold enrichment (6-mer frequency, TF over GST control).

For AGCATG, the binding signal with SPIC was 1.07 fold enrichment (6-mer frequency, TF over GST control); with ETV3L, 1.02 fold enrichment (6-mer frequency, TF over GST control).

AGGTGT: the binding signal in the assay with SPIC is 1.02 fold enrichment (6-mer frequency, TF over GST control); with ELF3, 1.05 fold enrichment (6-mer frequency, TF over GST control).

As for TGGCGC, the binding signal in the assay with GABPA is 1.02 fold enrichment (6-mer frequency, TF over GST control); in the assay with SPIC, 1.1 fold enrichment (6-mer frequency, TF over GST control); in the assay with ELK4, 1.06 fold enrichment (6-mer frequency, TF over GST control).

For the sequence GACATG, the binding signal is 1.01 fold enrichment (6-mer frequency, TF over GST control) with ELK1; 1.1 fold enrichment (6-mer frequency, TF over GST control) with SPIC; 1.03 fold enrichment (6-mer frequency, TF over GST control) with ETV7.
